# SUMO HTRF inh: blocks human SUMOylation mediated by UBC9; P63279; HTRF SUMOylation assay, SAE1/SAE2 + UBC9, in vitro; inhibition, % at 35 µM; 290,000 tested, 0.36% active; in the data active = inhibition above about 50%, passing the limit was not always enough
# GRIN3A LBD mod: NR3A (human) ligand-binding domain modulation. 340,000 tested, 2.5% active. AID 1259313. NR3A LBD differential scanning fluorimetry, Tm shift; 0% = protein alone, 100% = glycine-bound protein. Tm shift relative to glycine control, % at 25 µM;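 active = melting temperature shift of at least 10% of the positive control shift, at one fixed dose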
# sPLA2-III inh: Blocks human group III sPLA2 activity; Q9NZ20; QFRET BODIPY PC-A2 liposome hydrolysis, fluorescence; inhibition, % at 12.2 µM; 370,000 tested, 0.56% active;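 active = inhibition above mean plus 3 SD of compounds lying within the high and low control bounds, cut at about 19% in these data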
# Target sequence (Q9NZ20 whole entry, looked up): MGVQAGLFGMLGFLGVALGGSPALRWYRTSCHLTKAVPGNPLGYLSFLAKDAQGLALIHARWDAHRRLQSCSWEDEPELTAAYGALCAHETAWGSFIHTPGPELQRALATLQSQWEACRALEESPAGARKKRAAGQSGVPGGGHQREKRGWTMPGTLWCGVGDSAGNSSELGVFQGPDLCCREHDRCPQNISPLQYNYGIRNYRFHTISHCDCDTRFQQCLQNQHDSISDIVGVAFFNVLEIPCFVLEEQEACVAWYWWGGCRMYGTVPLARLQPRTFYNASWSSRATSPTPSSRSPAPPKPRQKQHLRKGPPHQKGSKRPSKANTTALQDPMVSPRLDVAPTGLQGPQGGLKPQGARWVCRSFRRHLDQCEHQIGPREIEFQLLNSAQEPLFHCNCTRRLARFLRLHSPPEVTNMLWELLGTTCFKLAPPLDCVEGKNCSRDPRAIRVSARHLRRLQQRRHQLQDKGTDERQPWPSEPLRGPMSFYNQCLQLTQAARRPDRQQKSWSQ
# UBC13 inh: inhibitors of human UBC13 polyubiquitin chain formation; TR-FRET; inhibition, % at 20 µM; 330,000 tested, 0.47% active; in the data active = inhibition above about 45%, passing the limit was not always enough
# Numbers stand for hits; 0 = inactive; - = not tested or not shown. Shown are actives, neighbours in structure and some others; about 3.3% of the full set was active somewhere.
SMILES,SUMO HTRF inh,GRIN3A LBD mod,sPLA2-III inh,UBC13 inh
CCOC(=O)c1cnc(SC)nc1Sc1ccccc1Cl,0,20,0,0
COc1cc(C(F)(F)F)c(C(=O)N(C)Cc2cc(Cl)cc(Cl)c2)cn1,0,0,0,0
COc1ccc(N2Cc3ccc(C(=O)N/N=C\c4ccc(O)cc4O)cc3C2)cc1,66,-,-,0
Cc1ccc(/C=N/NC(=O)c2cc(-c3ccc(C)o3)[nH]n2)cc1,0,34.5,0,0
O=C(N/N=C/c1cccs1)c1c[nH]c2ccccc12,0,14.3,0,0
Cc1ccc(C)c2c1[nH]c1ccc([N+](=O)[O-])cc12,0,35.3,0,0
O=C(Nc1cccc(C(F)(F)F)c1)c1cccnc1NCCc1ccccc1,0,28,0,0
CC(=O)Nc1ccc(NC(=O)C(C)OC(=O)CN(C)S(=O)(=O)c2ccc(Cl)cc2)cc1 (stereo not given),0,15,0,0
C=CCN1C(=O)[C@@H](CC(=O)N2CCSCC2)[C@]2(C(=O)OC)CCCCC=C12,-,-,0,-
COc1cc(SSc2cc(OC)cc([N+](=O)[O-])c2N)c(N)c([N+](=O)[O-])c1,0,37,0,0
O=C(NCC1OCCc2ccccc21)c1ccc(NC(=O)c2ccccc2Cl)cc1 (stereo not given),0,0,0,0
Cc1ccc(NC(=O)COc2ccc(S(=O)(=O)N3CCOCC3)cc2)cc1,0,0,0,0
COc1ccc2[nH]cc(/C=C/C(=O)c3ccccc3)c2c1,0,29.1,0,0
CC(=O)Nc1ccc(N=Cc2c(O)ccc3ccccc23)cc1,0,39,0,0
Cc1cc(S(=O)(=O)N2CCOCC2)ccc1OCC(=O)Nc1ccc(F)c(Cl)c1,0,44,0,0
COc1ccc(C(=O)NCCc2c[nH]c3ccccc23)cc1[N+](=O)[O-],0,25.3,0,0
COc1ccccc1C(=O)N(Cc1ccccn1)CC1CCCO1 (stereo not given),-,-,0,-
O=C(Nc1cccc(-c2csc(Nc3ccc(Cl)cc3)n2)c1)c1ccccc1,0,25.4,0,0
COc1cc(NC(=O)c2cccc([N+](=O)[O-])c2)ccc1NC(=O)c1ccco1,0,27,0,0
COC(=O)N[C@H](C(=O)N[C@@H](Cc1ccccc1)[C@@H](O)CN(Cc1ccc(-c2ccccn2)cc1)NC(=O)[C@@H](NC(=O)OC)C(C)(C)C)C(C)(C)C,-,-,0,-
COc1ccc(S[C@]2(C(=O)N3CCOCC3)CC(=O)N(S(=O)(=O)c3ccc(F)cc3)[C@@H]2c2ccc(OC)cc2)cc1,-,-,0,-
O=C(N/N=C/c1cn(Cc2cccc(F)c2)c2ccccc12)c1cc(O)cc(O)c1,66,0,0,0
Cc1ccc(NC(=O)CCN2C(=O)C3C4CCC(C4)C3C2=O)cc1[N+](=O)[O-] (stereo not given),0,0,0,0
Cn1c2cc(S(C)=O)sc2c2cnn(Cc3cccc(N)c3)c(=O)c21 (stereo not given),-,-,0,-
COc1ccc2nc(C)cc(SCC(=O)N/N=C/c3ccc(O)cc3O)c2c1,0,25,0,0
SMILES,SUMO HTRF inh,GRIN3A LBD mod,sPLA2-III inh,UBC13 inh
COc1ccc2[nH]cc(CCNS(=O)(=O)c3ccc(NC(C)=O)cc3)c2c1,0,0,0,0
COC(=O)[C@]12C[C@H](CC(=O)NCCCCc3ccccc3)C(=O)N(CCc3ccc(OC)c(OC)c3)C1=C[C@H](C1CCCC1)O[C@@H]2C,-,-,0,-
N#Cc1cccc(NC(=O)OCCCN2CCC3(CCCCC3)C2=O)c1,-,-,0,-
Cc1ccc(C(=O)N2[C@@H]3CN(C)C(=O)[C@@]2(C)[C@H]2C(=O)N(C)C(=O)[C@@H]32)cc1,-,0,0,-
O=[N+]([O-])c1ccc(Cl)c2cccnc12,0,12,0,0
COC(=O)[C@H](CC(C)C)N(Cc1cn(CC2CCCCC2)nn1)S(=O)(=O)c1ccccc1Br,-,-,0,-
COc1ccc(OCC(=O)Nc2nc3ccc(NC(C)=O)cc3s2)cc1,0,14.1,0,0
COc1cccc(CNC(=O)C2CCN(c3nc(OC)nc(OC)n3)CC2)c1,-,-,0,-
CCC[C@H]1[C@H](N)CC[C@@]23CCCN2C(=O)CCC[C@@H]13,-,-,0,-
COc1ccc(C(=O)Nc2cc(-c3ccc(C)cc3)no2)cc1,0,10.7,0,0
O=C(Nc1ccccc1)Nc1nc(-c2ccc(F)c(F)c2)cs1,0,28,-,0
CCOC(=O)c1cc2occc2n1Cc1ccc(F)cc1,0,15.3,0,0
Oc1ccc(Br)cc1-c1cc(-c2ccc(Cl)cc2)n[nH]1,0,42,0,0
Cc1ccc(-n2nc3cc(C)c(N)cc3n2)cc1,0,0,0,0
COCCCNC(=O)c1ccc(Cn2c(=O)c3ccccc3n(Cc3ccc([N+](=O)[O-])cc3)c2=O)cc1,-,-,0,-
CC(C)CN(C(=O)c1cc(=O)[nH]c2ccccc12)c1c(N)n(Cc2ccccc2)c(=O)[nH]c1=O,-,11,0,0
Cc1ccc(-c2nnc(SCC(=O)Nc3ccc(F)cc3F)n2Cc2ccco2)cc1,-,-,0,-
O=C(Nc1cccc(-c2cn3cccnc3n2)c1)Nc1ccccc1F,0,12.3,0,0
COc1ccc(C(=O)Cn2c(NCCCO)nc3ccccc32)cc1,-,-,0,-
CC(C)C[C@@H]1COc2cc(N3CCSCC3)ccc2S(=O)(=O)N1C,-,-,0,-
